From PubChem BioAssay (NCI)
About 83,000 compounds went through this panel and 20% of them were active in at least one assay; those are over-represented in the sample as a whole.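 Compound tested at a single concentration for 48 hours in 96-well plates; a percent growth value below 10 was scored as active.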 Active and inactive are the calls of the source.

What was measured:
Assay in all cases: NCI-60 one-dose screen, 48 h (100 = growth as untreated, 0 = no growth, -100 = all killed)
[1] = test system: HCT-15 colon; settings: 10 µM unless noted
[2] = test system: HT29 colon; settings: 10 µM unless noted
[3] = test system: SNB-75 CNS; settings: 10 µM unless noted
[4] = test system: SNB-19 CNS; settings: 10 µM unless noted
[5] = test system: U251 CNS; settings: 10 µM unless noted
[6] = test system: PC-3 prostate; settings: 10 µM unless noted
[7] = test system: SK-MEL-5 melanoma; settings: 10 µM unless noted
[8] = test system: SK-MEL-28 melanoma; settings: 10 µM unless noted
[9] = test system: SK-MEL-2 melanoma; settings: 10 µM unless noted
[10] = test system: EKVX NSCLC; settings: 10 µM unless noted
[11] = test system: SN12C renal; settings: 10 µM unless noted
[12] = test system: UO-31 renal; settings: 10 µM unless noted
[13] = test system: TK-10 renal; settings: 10 µM unless noted
[14] = test system: ACHN renal; settings: 10 µM unless noted
[15] = test system: CAKI-1 renal; settings: 10 µM unless noted
[16] = test system: A498 renal; settings: 10 µM
[17] = test system: HL-60(TB) leukemia; settings: 10 µM unless noted
[18] = test system: CCRF-CEM leukemia; settings: 10 µM unless noted
[19] = test system: UACC-62 melanoma; settings: 10 µM unless noted
[20] = test system: LOX IMVI melanoma; settings: 10 µM unless noted

Measured: growth

CCCCCCCCCCCCCCCCCC1OC[C@H](COC(=O)O[C@@H](C(=O)O[C@H]2C[C@@]3(O)[C@@H](OC(=O)c4ccccc4)[C@@H]4[C@]5(OC(C)=O)CO[C@@H]5C[C@H](O)[C@@]4(C)C(=O)[C@H](OC(C)=O)C(=C2C)C3(C)C)[C@@H](NC(=O)c2ccccc2)c2ccccc2)O1 (stereo partly drawn)
inactive: [1] 96.8% | [2] 15.7% | [3] 59.1% | [4] 49.6% | [5] 46.6% | [6] 45.2% | [7] 75.6% | [8] 55.9% | [9] 75% | [10] 93.7% | [11] 56.8% | [12] 98.1% | [13] 99.8% | [14] 96.2% | [15] 81% | [16] 72% | [17] 23.3% | [18] 44.8%

O=C(CC1(O)C(=O)Nc2ccc(Cl)cc21)c1ccc(C(=O)NCC2CCC3(CC2)OOC2(CCCCC2)OO3)cc1 (stereo not drawn)
active: [3] -3.77% | [5] -54.2% | [6] -34.2% | [10] -64.2% | [12] -81.1% | [13] -52.7% | [14] -87.3% | [15] -85.9% | [17] -62% | [18] -41.3%
inactive: [1] 49.1% | [2] 15.1% | [4] 30.3% | [19] 50.7% | [20] 32.3% | [8] 69.2% | [9] 12.7% | [11] 28.2% | [16] 26.9%

Cc1c2cc(Cl)c3ccccc3c2c[n+]2ccccc12
inactive: [1] 103% | [2] 88.9% | [19] 29.1% | [20] 84.6% | [10] 43.2% | [12] 62% | [13] 93.3% | [14] 92.2% | [16] 90.2% | [17] 62.3% | [18] 35.5%
active: [3] -15.7% | [4] -26.3% | [5] 0.443% | [7] -43.5% | [8] -27.2% | [9] -16.6% | [11] -19.4%

Nc1ccc(OCCNS(=O)(=O)c2cccc(S(=O)(=O)F)c2)c(Cl)c1
active: [12] -13.3%
inactive: [1] 93.4% | [2] 106% | [3] 50.5% | [4] 96.6% | [6] 97.6% | [7] 97.1% | [19] 93.2% | [20] 94.2% | [8] 88.8% | [9] 88.9% | [11] 102% | [13] 102% | [14] 96.2% | [15] 86.8% | [16] 70.8% | [17] 98.1% | [18] 93.5%

CCn1c2ccccc2c2cc(C(=O)c3cccc4c3CCCN4)ccc21
inactive: [1] 104% | [2] 113% | [3] 91.6% | [4] 97.6% | [5] 106% | [6] 108% | [20] 94.4% | [8] 103% | [9] 99.5% | [10] 99.3% | [11] 93.7% | [12] 94.1% | [13] 107% | [14] 102% | [15] 99.3% | [17] 110% | [18] 120%

CC[C@]12C=CCN3CC[C@@]4(c5ccc(OC)cc5N(C)[C@H]4[C@@](O)(C(=O)OC)[C@@H]1OC(=O)CCCC[P+](c1ccccc1)(c1ccccc1)c1ccccc1)[C@@H]32
active: [2] 2.65% | [3] -12.8% | [7] -72.9% | [19] -6.54% | [9] -41.6%
inactive: [1] 99.3% | [4] 12.7% | [5] 10.9% | [20] 18.5% | [8] 12.5% | [10] 56.1% | [12] 81.9% | [13] 48.6% | [14] 93.1% | [15] 85.9% | [16] 52.2% | [18] 15.6%

CC[C@H](C)[C@H](NC(=O)C12C3C4C1C1C2C3C41NC)C(=O)N(C)[C@H](C[C@@H](OC(C)=O)c1nc(C(=O)N[C@@H](Cc2ccccc2)C[C@H](C)C(=O)OC)cs1)C(C)C (stereo partly drawn)
inactive: [1] 18.4% | [3] 31.4% | [4] 49.6% | [5] 11.6% | [6] 21.2% | [20] 15.7% | [8] 58.1% | [9] 43% | [10] 40.7% | [11] 36.5% | [12] 51.1% | [13] 41.9% | [14] 40.8% | [15] 40.5% | [18] 13.2%
active: [2] 2.58% | [16] -12.6% | [17] -14.6%

CCCc1cc(O)c2c3c(c(=O)oc2c1)CN(C)CC3
inactive: [1] 23.2% | [2] 10.8% | [4] 44.4% | [5] 16.7% | [7] 42.3% | [19] 37.8% | [20] 30.9% | [8] 56.4% | [9] 97.7% | [11] 39.1% | [12] 22.7% | [13] 47.3% | [14] 44.6% | [16] 15.4% | [18] 18.8%
active: [3] -8.41% | [15] 4.68% | [17] 6%

Cc1cc(NC(=O)NCc2ccc(N3C(N)=NC(N)=NC3(C)C)cc2)ccc1S(=O)(=O)F
inactive: [1] 62.2% | [2] 11.3% | [3] 56% | [4] 34.3% | [5] 32.7% | [7] 21% | [19] 11.6% | [20] 16.7% | [8] 57.4% | [9] 34.4% | [10] 53.5% | [11] 33.6% | [12] 80.1% | [13] 45.7% | [14] 89.2% | [16] 77.7% | [17] 24.7% | [18] 55.4%

N#Cc1c(Br)n(C2OC(CO)C(O)C2O)c2ncnc(N)c12 (stereo not drawn)
active: [16] -16.3% | [17] -33.7% | [18] 8.19%
inactive: [1] 43.9% | [2] 43.8% | [3] 76.2% | [4] 101% | [5] 69.4% | [6] 16.5% | [19] 77.9% | [20] 57.2% | [8] 43.7% | [10] 95.7% | [11] 60.3% | [12] 42.3% | [13] 115% | [14] 78.4%

N#C[Se]CCN1C(=O)c2ccccc2C1=O
inactive: [1] 53.2% | [2] 13.9% | [4] 38% | [5] 27.4% | [6] 41.8% | [19] 22.7% | [9] 43.7% | [10] 33.8% | [11] 64.4% | [12] 15.9% | [13] 15.3% | [18] 21.1%
active: [3] 2.39% | [20] 5.83% | [16] -12.5%

COC(=O)C1OC(Oc2ccc(N(CCCl)CCCl)cc2)C(OC(C)=O)C(OC(C)=O)C1OC(C)=O (stereo not drawn)
active: [15] 3.7%
inactive: [1] 83.3% | [2] 80.7% | [3] 59.2% | [4] 92.6% | [6] 78% | [7] 92.1% | [19] 79.6% | [20] 77.2% | [8] 83.5% | [9] 109% | [12] 73.1% | [13] 92.5% | [14] 27.4% | [16] 104% | [17] 40.1% | [18] 37.2%

CC1(C)N=C(N)N=C(N)N1c1ccc(CCC(=O)Nc2ccc(S(=O)(=O)F)cc2)c(Cl)c1
inactive: [1] 48% | [2] 15.5% | [3] 59.4% | [4] 42% | [5] 35% | [7] 22.2% | [20] 15.3% | [8] 50.4% | [9] 48.5% | [10] 55.1% | [12] 93.1% | [13] 42.4% | [14] 47.9% | [16] 34.8% | [17] 18.3% | [18] 44.9%

CC(C)(C)C(=O)OCOP(=O)(OCOC(=O)C(C)(C)C)C1CCCN(O)C1=O (stereo not drawn)
active: [1] 7.4% | [2] 2.01% | [4] 2.57% | [5] 2.06% | [8] -23.8% | [11] 2.67% | [12] 5.91% | [13] 2.8% | [14] 8.69% | [15] 5.9% | [16] -24.3% | [17] -21% | [18] 9.89%
inactive: [3] 47.6% | [6] 24.2% | [20] 17.6% | [9] 24.9% | [10] 19.7%

CC[C@H](C)[C@@H]1OC(=O)C(C)(C)[C@H](O)[C@H](Cc2ccccc2)OC(=O)[C@H](C(C)C)OC(=O)[C@@H](NC(=O)c2cccc(NC=O)c2O)[C@@H](C)OC1=O
inactive: [1] 36.2% | [2] 48.4% | [3] 63.9% | [4] 49.5% | [5] 41.2% | [6] 43.9% | [20] 38.1% | [9] 36.2% | [10] 29.9% | [12] 47.3% | [13] 49.8% | [14] 46.4% | [15] 38.7% | [16] 67.2% | [17] 60% | [18] 36.7%

CC(=O)O[C@H]1C(=O)[C@@]2(C)[C@H]([C@H](OC(=O)c3ccccc3)[C@]3(O)C[C@H](OC(=O)[C@H](OC(=O)OCC4COC(C)(C)O4)[C@@H](NC(=O)c4ccccc4)c4ccccc4)C(C)=C1C3(C)C)[C@]1(OC(C)=O)CO[C@@H]1C[C@@H]2O (stereo partly drawn)
active: [2] 9.74%
inactive: [1] 29.2% | [3] 41.9% | [4] 36.6% | [5] 34.4% | [6] 38.7% | [19] 34.4% | [8] 43.8% | [9] 54.2% | [10] 70.8% | [11] 51.7% | [12] 71.3% | [13] 79.6% | [14] 66.5% | [15] 37.5% | [16] 47.1% | [17] 12.8% | [18] 31.3%
